Results reported in the supplement of paper PMC9023506.
Counter-ions that a name gives are not always drawn.

test system: Danio rerio larvae (5 dpf); experiment: activity during first hour (no stimuli), difference vs DMSO (percentage points (treated minus DMSO)); higher = more of the behaviour than the DMSO vehicle control; conditions: 10 µM; exposure time: 3 h pre-incubation + 3 h imaging
Procedure: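 5-dpf wild-type zebrafish larvae were imaged in 96-well plates. They were treated with 190 Tocris FDA-approved drugs at 10 µM (1 µl/ml DMSO) for 3 h before and 3 h during imaging at 28.5 °C, 48 larvae per drug. Automated image analysis gave % time moving and optomotor responses. Values are drug group mean minus DMSO vehicle mean (n=844), in percentage points, for 10 behaviours.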

SMILES	activity during first hour
O=C(c1ccc(OCCN2CCCCC2)cc1)c1c(-c2ccc(O)cc2)sc2cc(O)ccc12 [Raloxifene hydrochloride]	-5.98
CCCN(CCC)S(=O)(=O)c1ccc(C(=O)O)cc1 [Probenecid]	-2.71
NS(=O)(=O)c1cc(C(=O)O)c(NCc2ccco2)cc1Cl [Furosemide]	5.98
CN(C)CCc1c[nH]c2ccc(Cn3cncn3)cc12 [Rizatriptan benzoate]	-2.37
NC(=O)c1ncn([C@@H]2O[C@H](CO)[C@@H](O)[C@H]2O)n1 [Ribavirin]	1.58
CC(c1cc2ccccc2s1)N(O)C(N)=O (stereo not given) [Zileuton]	-0.123
CC(=O)O[C@]1(C(C)=O)CC[C@H]2[C@@H]3C=C(C)C4=CC(=O)CC[C@]4(C)[C@H]3CC[C@@]21C [Megestrol Acetate]	-14.3
CC(C)[C@H]1CC[C@H](C(=O)N[C@H](Cc2ccccc2)C(=O)O)CC1 [Nateglinide]	4.52
CC(C)C(=O)OCC(=O)[C@@]12O[C@H](C3CCCCC3)O[C@@H]1C[C@H]1[C@@H]3CCC4=CC(=O)C=C[C@]4(C)[C@H]3[C@@H](O)C[C@@]12C [Ciclesonide]	-9.57
Clc1ccccc1C(c1ccccc1)(c1ccccc1)n1ccnc1 [Clotrimazole]	-21.6
CNC(=O)c1ccccc1Sc1ccc2c(/C=C/c3ccccn3)n[nH]c2c1 [Axitinib]	-2.72
Cc1cc(C2CCCCC2)n(O)c(=O)c1 [Ciclopirox]	2.44
CCOC(=O)[C@H](CCc1ccccc1)N[C@H]1CCc2ccccc2N(CC(=O)O)C1=O [Benazepril hydrochloride]	1.65
COc1ccccc1Oc1c(NS(=O)(=O)c2ccc(C(C)(C)C)cc2)nc(-c2ncccn2)nc1OCCO [Bosentan]	1.27
C#CCN[C@@H]1CCc2ccccc21 [Rasagiline mesylate]	4.92
CCOC(=O)[C@H](CCc1ccccc1)N[C@@H](C)C(=O)N1[C@H](C(=O)O)C[C@@H]2CCC[C@@H]21 [Ramipril]	2.6
COC(=O)C1=C(C)NC(C)=C(C(=O)OC(C)C)C1c1cccc2nonc12 (stereo not given) [Isradipine]	0.0385
CC1CNc2c(cccc2S(=O)(=O)N[C@@H](CCCNC(=N)N)C(=O)N2CC[C@@H](C)C[C@@H]2C(=O)O)C1 (stereo not given in full) [Argatroban]	4.69
COc1ccc([C@@H]2Sc3ccccc3N(CCN(C)C)C(=O)[C@@H]2OC(C)=O)cc1 [Diltiazem hydrochloride]	-3.56
Cc1nc(Nc2ncc(C(=O)Nc3c(C)cccc3Cl)s2)cc(N2CCN(CCO)CC2)n1 [Dasatinib]	-11.4

SMILES	activity during first hour
C[C@]12CCC(=O)C=C1CC[C@@H]1[C@@H]2[C@@H](O)C[C@@]2(C)[C@H]1CC[C@]2(O)C(=O)CO [Hydrocortisone]	3.43
O=C1CCc2cc(OCCCCc3nnnn3C3CCCCC3)ccc2N1 [Cilostazol]	10.3
CN1CCN2c3ncccc3Cc3ccccc3C2C1 (stereo not given) [Mirtazapine]	11.7
CCN(Cc1ccncc1)C(=O)C(CO)c1ccccc1 (stereo not given) [Tropicamide]	-5.17
O=C(O)CCCc1ccccc1 [Sodium 4-Phenylbutyrate]	3.48
Nc1nc(NC2CC2)c2ncn([C@H]3C=C[C@@H](CO)C3)c2n1 [Abacavir hemisulfate]	8.55
C[C@H]1C[C@@H]2[C@H]([C@@H](O)C[C@@]3(C)[C@H]2CC[C@]3(O)C(=O)CO)[C@@]2(C)C=CC(=O)C=C12 [Methylprednisolone]	0.814
CCCCNc1cc(C(=O)O)cc(S(N)(=O)=O)c1Oc1ccccc1 [Bumetanide]	3.74
COc1cc(Nc2c(C#N)cnc3cc(OCCCN4CCN(C)CC4)c(OC)cc23)c(Cl)cc1Cl [Bosutinib]	-16.6
CCCCCOC(=O)Nc1nc(=O)n([C@@H]2O[C@H](C)[C@@H](O)[C@H]2O)cc1F [Capecitabine]	6.31
CC(C)(C)NC(=O)[C@@H]1C[C@@H]2CCCC[C@@H]2CN1C[C@@H](O)[C@H](Cc1ccccc1)NC(=O)[C@H](CC(N)=O)NC(=O)c1ccc2ccccc2n1 [Saquinavir mesylate]	-9.81
Nc1cc(N2CCCCC2)nc(N)[n+]1[O-] [Minoxidil]	2.82
CC/C(=C(\c1ccccc1)c1ccc(OCCN(C)C)cc1)c1ccccc1 [Tamoxifen citrate]	31.4
COc1cc2nc(N3CCN(C(=O)C4COc5ccccc5O4)CC3)nc(N)c2cc1OC (stereo not given) [Doxazosin mesylate]	-2.96
CCCc1nc(C(C)(C)O)c(C(=O)O)n1Cc1ccc(-c2ccccc2-c2nnn[nH]2)cc1 [Olmesartan]	12.1
Cn1cnc([N+](=O)[O-])c1Sc1ncnc2[nH]cnc12 [Azathioprine]	7.36
O=C(Nc1c(Cl)cncc1Cl)c1ccc(OC(F)F)c(OCC2CC2)c1 [Roflumilast]	-15.3
NS(=O)(=O)c1cc2c(cc1Cl)NC(C1CC3C=CC1C3)NS2(=O)=O (stereo not given) [Cyclothiazide]	0.422
CC(CCc1ccc(O)cc1)NCCc1ccc(O)c(O)c1 (stereo not given) [Dobutamine hydrochloride]	-1.97
COc1ccccc1OCCNCC(O)COc1cccc2[nH]c3ccccc3c12 (stereo not given) [Carvedilol]	-9.72
